# Source: PubChem (National Center for Advancing Translational Sciences (NCATS))
# HT1080 IDH1KD tx: qHTS for induction of synthetic lethality in tumor cells producing 2HG: qHTS for the HT-1080-IDH1KD cell line. HT-1080 IDH1 knockdown viability, ATP luminescence, 48 h. Potency, µM (titrated, usually from 46.1 µM), for inactives: at the top dose activity, negative = toxicity, actives largely listed as cytotoxic. actives 2% (n = 360,000). AID 686971, 2013;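 note: 0% = DMSO wells and -100% = cell-free medium wells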
#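 Assay cells: HT-1080 with IDH1 knockdown, 750 per well, RPMI/5% FBS. Exposure: 48 h at 37 °C following 2 h pre-incubation. Read: CellTiter-Glo luminescence; fitted concentration-response, curve class assigned.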
# KB-V1 cytotox: qHTS assay for MDR1-selective chemotherapeutics: Primary screen using the drug-selected MDR subline cells KB-V1. KB-V1 MDR cells viability, CellTiter-Glo, 72 h. Potency, µM (doses to about 46.1 µM), usual class: cytotoxic. actives 3.4% (n = 400,000). AID 1347076, 2019; note: % is set by controls: 0 for no effect and ±100 for the full control effect; nearly all actives have a fitted effect of over 60% in size
#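 qHTS viability screen in drug-selected KB-V1 MDR cells: 72 h compound treatment at 37 degrees C, ATP luminescence end point.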
# HT1080-NT tox: qHTS for induction of synthetic lethality in tumor cells producing 2HG: qHTS for the HT-1080-NT fibrosarcoma cell line; HT-1080-NT fibrosarcoma viability, CellTiter-Glo ATP luminescence, 48 h; actives 1.6% (n = 360,000); Potency, µM (highest dose often 46.1 µM), for the others: top-dose activity, negative = less viability, usual class: cytotoxic; AID 686970, 2013;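 note: NT is the 2HG producing partner of a matched IDH1 knockdown line; 0% = DMSO-treated cells and -100% = media-only wells without cells; nearly all actives have a fitted effect of over 55% in size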
#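 750 cells/well, RPMI + 5% FBS; 2 h settle, compound pin-transfer, 48 h at 37 degrees C. CellTiter-Glo 10 min RT, luminescence. Normalized to DMSO and media-only wells.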
# ATXN viability: Viability Counterscreen for Primary qHTS for Inhibitors of ATXN expression. S2 cells (HEK-293 line with an ATXN2-luciferase reporter) viability, CellTiter-Fluor protease fluorescence, 24 h. Potency, µM (top dose mostly 56.7 µM), most hits filed as cytotoxic. actives 0.49% (n = 400,000). AID 651635, 2014; note: nearly all actives have a fitted effect of over 40% in size
# KB-3-1 cytotox: qHTS assay for MDR1-selective chemotherapeutics: Primary screen using the parental adenocarcinoma cell KB-3-1. KB-3-1 viability, CellTiter-Glo ATP luminescence, 72 h. Potency, µM (titrated, usually from 46.1 µM), usual class: cytotoxic. actives 1.4% (n = 400,000); note: % is set by controls: 0 for no effect and ±100 for the full control effect; nearly all actives have a fitted effect of over 60% in size
#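 Viability of parental KB-3-1 cells, measured by CellTiter-Glo luminescence, followed a 72 h incubation at 37 °C with pinned compounds in phenol-red-free DMEM containing 10% FBS.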
# ATXN2 expr inh: Primary qHTS for Inhibitors of ATXN expression; HEK-293 ATXN2-luciferase reporter, luminescence, 24 h; Potency, µM (top dose mostly 57 µM), for inactives: at the highest dose activity change, negative = inhibition, most hits filed as inhibitors; actives 0.72% (n = 360,000); AID 1745845, 2022; note: % is set by controls: 0 for no effect and ±100 for the full control effect; nearly all actives have a fitted effect of over 55% in size
#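 qHTS (up to 57 uM final) was run with 24 h compound exposure of reporter cells at 37 °C. Each well was multiplexed: SteadyGlo luminescence measured ATXN2-luciferase expression after a fluorogenic Gly-Phe-AFC viability readout (25 uM final).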
# Active calls of the source: *; i = inactive; ? = inconclusive; · = no result shown. Compounds with a hit are over-represented: about 6.2% of the library has one in this group of screens. Calls come from the whole dose curve; as a rule, active = well fitted curve in the direction sought with a large enough effect; inconclusive = small, poorly fitted or top-dose-only effect, or another doubt; inactive = no such curve, though single readings can be large; an effect the other way counts as inactive or inconclusive. Potency is the fitted concentration of half-maximal effect.
SMILES,HT1080 IDH1KD tx,KB-V1 cytotox,HT1080-NT tox,ATXN viability,KB-3-1 cytotox,ATXN2 expr inh
Cc1ccc(OCc2ccc(C(=O)NCc3cccnc3)cc2)cc1C,18µM*,?,?,i,?,·
CCCCCCSc1cccc(-c2nc3ccc(C)cn3c2NCc2ccccc2)c1,-3%,i,?,?,i,0%
COCc1ccc(C(=O)N2CCCC(CCC(=O)NCc3ccccc3F)C2)o1 (stereo not given),?,?,15µM*,i,?,-23%
Cc1cccc2nc(-c3ccccn3)c(Nc3ccc(F)cc3)n12,·,?,·,·,i,18µM*
O=C(Nc1ccc(F)cc1)C(Sc1nnc2ccccn12)c1ccccc1 (stereo not given),1%,5.8µM*,8%,i,i,-7%
O=C(C1CCN(c2ncnc3c2nc2n3CCCCC2)CC1)N1CCN(c2cccc(Cl)c2)CC1,-28%,i,?,18µM*,?,·
Cc1ccc(CNC(=O)c2c(-c3ccccc3Cl)noc2C)o1,·,i,·,i,i,12%
COc1ccc(C(=O)N(C)c2ccccc2C(=O)NCCc2ccccc2)cc1,?,5.8µM*,-17%,i,2.9µM*,-37%
CN(NC(=O)Nc1ccc(Cl)cc1)c1ncc(C(F)(F)F)cc1Cl,?,16µM*,?,i,?,2%
O=C(Cc1ccc(-c2ccccc2)cc1)NCc1cccnc1,8.2µM*,?,?,i,15µM*,-24%
CCc1ccc(S(=O)(=O)/N=C2/C=C(Sc3ncn[nH]3)C(=O)c3ccccc32)cc1,5.2µM*,i,5.8µM*,?,i,16µM*
c1ccc(CN=C(NCc2ccccc2)NCc2ccccc2)cc1,16µM*,i,?,i,?,?
COc1ccc(CNC(=O)CCS(=O)(=O)c2cc3c4c(c2)CCN4C(=O)CC3)cc1OC,·,i,·,i,i,6%
COc1ccc(C(=O)Nc2ccc(Cl)c(S(=O)(=O)N3CCOCC3)c2)cc1,-4%,7.3µM*,3.7µM*,?,?,?
O=C(CCSCCc1ccccn1)Nc1c(F)cc(F)cc1Br,2%,16µM*,8%,i,i,2%
Cc1nc2ccc(CN(C)c3ccc(C(=O)N[C@@H](CCC(=O)O)C(=O)O)s3)cc2c(=O)[nH]1,·,·,·,i,·,0.1µM*
COc1ccc(Cl)cc1NC(=O)C(C)N1Cc2ccccc2C1=O (stereo not given),·,i,·,·,i,·
O=c1ccc(-c2ccccc2)n[nH]1,7%,?,-5%,i,i,4%
COc1ccc(-c2nnc(CSc3nc4ccccc4c(=O)n3C)o2)cc1OC,-12%,3.7µM*,2%,i,i,-25%
CCOC(=O)c1c(C)[nH]c(C)c1S(=O)(=O)N1CCCC(C(=O)N2CCN(c3ccc(Cl)cc3)CC2)C1 (stereo not given),·,i,·,?,i,?
CC[N+](CC)(CC)c1ccc(/C=C/c2ccnc3ccccc23)cc1,·,?,·,·,0.58µM*,·
CCN(CC)C(=O)[C@H]1C[C@H](CC(=O)NCC23CC4CC(CC(C4)C2)C3)C(=O)N2CCc3c([nH]c4cc(-c5ccco5)ccc34)[C@]12C,15%,i,8%,i,i,5%
CC(C)Cc1nc2cc(NS(=O)(=O)N(C)C)cc(C(=O)N3CCN(c4ccccc4)CC3)c2n1C,·,·,·,i,·,·
CCCCC(CC)CNC(=O)CC(C)OC(=O)CCC(=O)O (stereo not given),·,·,·,i,·,25%
CCCN1C(=O)C(=O)c2cc(Cl)ccc21,15µM*,i,15µM*,?,i,?
SMILES,HT1080 IDH1KD tx,KB-V1 cytotox,HT1080-NT tox,ATXN viability,KB-3-1 cytotox,ATXN2 expr inh
O=C(N/N=C/c1ccc[nH]1)c1ccc(O)cc1,11%,i,17%,i,i,18%
Cc1oc(-c2ccccc2NC(=O)c2ccccc2)nc1CNC(=O)C1CC(=O)OC12CCCCC2 (stereo not given),·,·,·,i,·,·
Cc1cc(C)nc(Nc2nc(C(N)Cc3ccc(Cl)cc3)cs2)n1 (stereo not given),15µM*,?,21µM*,?,i,?
Cc1cccc(C)c1-n1ncc(C(=O)N2CCN(c3ncccn3)CC2)c1C1CCN(C(=O)OC(C)(C)C)CC1,·,i,·,i,i,12%
COc1cccc(NC(=O)CSc2nc3ccccc3c(=O)n2Cc2cccs2)c1,-1%,5.2µM*,10%,i,i,4%
CC(=O)c1cccc(Nc2c3c(nc4ccccc24)CCC3)c1,2.6µM*,i,5.8µM*,?,1.8µM*,?
O=[N+]([O-])c1c(NCCCO)cc(N2CCN(Cc3ccc4c(c3)OCO4)CC2)c2nonc12,-22%,16µM*,-22%,?,i,-36%
COc1cc([C@@H]2Nc3c(F)cccc3[C@@H]3C=CC[C@@H]32)cc(Br)c1OC,·,i,·,i,i,1%
Cc1cc(C)cc(N2CC(O)=C(c3nc4ccccc4c(=O)[nH]3)C2=N)c1,-15%,?,-20%,i,15µM*,1%
COC(=O)c1ccccc1NC(=O)c1cnc(Nc2ccc(OC)cc2)c2ccccc12,·,i,·,i,i,7%
Cn1c(CC2C(=O)Nc3ccc(Br)cc32)nc2ccccc2c1=O (stereo not given),-27%,10µM*,?,i,?,-11%
Clc1ccc(-c2cc(C3CCNCC3)[nH]n2)cc1,-2%,i,?,i,i,-35%
CCOC(=O)c1c(S(=O)(=O)NCC(=O)Nc2ccc(C(C)=O)cc2)c(C)n(C)c1C,·,i,·,i,i,4%
COc1ccccc1N(C(C)=O)C1=C(Cl)C(=O)c2ccccc2C1=O,7.3µM*,i,18µM*,·,i,·
COc1ccc(C)cc1S(=O)(=O)N1CCC(C)CC1,-3%,18µM*,-6%,i,i,1%
COc1ccc(NC(=O)c2cccs2)cn1,26%,?,?,i,i,20%
